# Records with an inconclusive call do not appear. The source made the active and inactive calls. The calls were made as follows, unless noted: active = hit-call score of the fitted dose curve at least 0.9, where 1 is the maximum; inactive = score below 0.9.
# Key:
# [1] = molecular target: Nuclear respiratory factor 1 (Homo sapiens) (UniProt Q16656); test: ATG_NRF1_CIS: Attagene CIS-FACTORIAL HepG2 Assay for human Nuclear Respiratory Factor 1 (NRF1) Orphan Gene (AID 2282987); details: HepG2 NRF1 cis-element reporter, Attagene multiplex; actives raise or lower the signal
# Sequence of Nuclear respiratory factor 1 (Homo sapiens) (Q16656 whole entry, looked up, the tested form may be a part): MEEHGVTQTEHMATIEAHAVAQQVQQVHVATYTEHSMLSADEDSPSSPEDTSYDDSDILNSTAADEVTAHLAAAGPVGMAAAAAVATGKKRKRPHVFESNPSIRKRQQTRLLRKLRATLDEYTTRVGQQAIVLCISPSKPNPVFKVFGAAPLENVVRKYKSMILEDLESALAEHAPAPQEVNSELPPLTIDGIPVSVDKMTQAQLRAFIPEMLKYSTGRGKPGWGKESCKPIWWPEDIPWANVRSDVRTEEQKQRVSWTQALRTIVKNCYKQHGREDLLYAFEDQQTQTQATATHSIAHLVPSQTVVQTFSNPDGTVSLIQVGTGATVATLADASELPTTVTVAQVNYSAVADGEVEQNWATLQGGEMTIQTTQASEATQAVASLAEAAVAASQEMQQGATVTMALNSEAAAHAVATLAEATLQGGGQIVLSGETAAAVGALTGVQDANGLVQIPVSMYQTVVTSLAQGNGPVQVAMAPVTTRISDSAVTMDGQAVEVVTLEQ
# Procedure, shortened: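 Fluorescence intensity of labelled reporter cDNA fragments, resolved by capillary electrophoresis, served as readout for NRF1 cis-element activity. Transiently transfected HepG2 cells were dosed for 24 hours; activity in either direction was fitted against DMSO negative control.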
# [2] = molecular target: Myc proto-oncogene protein (Homo sapiens) (UniProt P01106); test: ATG_Myc_CIS: Attagene CIS-FACTORIAL HepG2 Assay for human Myelocytomatosis (Myc) Proto-Oncogene Transcription Factor (AID 2282990); details: HepG2, Attagene cis-reporter transcription factor activity; actives raise or lower the signal
# Sequence of Myc proto-oncogene protein (Homo sapiens) (P01106 whole entry, looked up): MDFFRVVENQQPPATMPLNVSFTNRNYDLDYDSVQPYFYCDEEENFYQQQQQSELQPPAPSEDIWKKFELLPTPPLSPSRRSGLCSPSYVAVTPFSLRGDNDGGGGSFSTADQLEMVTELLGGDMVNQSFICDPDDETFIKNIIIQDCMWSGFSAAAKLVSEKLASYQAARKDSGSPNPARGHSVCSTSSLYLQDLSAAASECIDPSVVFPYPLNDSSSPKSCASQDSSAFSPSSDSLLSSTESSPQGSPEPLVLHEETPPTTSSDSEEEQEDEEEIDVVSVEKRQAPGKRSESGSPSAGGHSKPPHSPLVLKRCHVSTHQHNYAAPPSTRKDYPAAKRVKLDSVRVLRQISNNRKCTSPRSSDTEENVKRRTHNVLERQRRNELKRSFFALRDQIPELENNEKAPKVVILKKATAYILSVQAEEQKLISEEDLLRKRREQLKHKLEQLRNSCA
# Procedure, shortened: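 HepG2 cells transiently transfected with multiple cis-promoter-driven reporter transcription units, so endogenous TF activity is read. After 24 h compound exposure, reporter mRNA was quantified by RT-PCR, 6-FAM labelling, HpaI digestion and capillary electrophoresis; bidirectional fit versus DMSO.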
# [3] = ATG_NF_kB_CIS: Attagene CIS-FACTORIAL HepG2 Assay for human Nuclear Factor Kappa B (NF-kB) (AID 2282991); details: HepG2 Attagene cis-factorial NF-kB reporter mRNA; actives raise or lower the signal
# Procedure, shortened: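 Endogenous transcription factor activity in HepG2 was captured via cis-regulated reporter constructs; after 24 h dosing, reporter mRNA was reverse-transcribed, amplified, fluorescently labelled and sized by capillary electrophoresis, with activity fitted bidirectionally relative to DMSO.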
# [4] = ATG_NRF2_ARE_CIS: Attagene CIS-FACTORIAL HepG2 Assay for human Nuclear Factor Erythroid 2 Related Factor 2 (NFR2) response to Antioxidant Response Elements (ARE) (AID 2282992); details: HepG2 Attagene ARE/NRF2 reporter, transcription factor activity; actives raise or lower the signal;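 as to AC50: reporter mRNA level measured by RT-PCR and capillary electrophoresis fluorescence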
# Procedure, shortened: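 Readout: reporter mRNA quantified by RT-PCR plus FAM-labelled primer extension, HpaI digestion and capillary electrophoresis, 24 h after dosing transfected HepG2 cells. Gain or loss of signal is fitted bidirectionally against DMSO baseline.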
# [5] = ATG_Oct_MLP_CIS: Attagene CIS-FACTORIAL HepG2 Assay for human Octamer-Binding Transcription Factor (Oct) (AID 2282993); details: HepG2 Attagene cis-factorial Oct reporter, mRNA; actives raise or lower the signal
# Procedure, shortened: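 Transfected HepG2 cells, 24 h treatment. Reporter mRNA quantified by RT-PCR–capillary electrophoresis; bidirectional fitting against DMSO.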
# [6] = molecular target: Cellular tumor antigen p53 (Homo sapiens) (UniProt P04637); test: ATG_p53_CIS: Attagene CIS-FACTORIAL HepG2 Assay for human p53 Transcription Factor (AID 2282994); details: HepG2 p53 cis-element reporter, Attagene mRNA; actives raise or lower the signal
# Sequence of Cellular tumor antigen p53 (Homo sapiens) (P04637 whole entry, looked up): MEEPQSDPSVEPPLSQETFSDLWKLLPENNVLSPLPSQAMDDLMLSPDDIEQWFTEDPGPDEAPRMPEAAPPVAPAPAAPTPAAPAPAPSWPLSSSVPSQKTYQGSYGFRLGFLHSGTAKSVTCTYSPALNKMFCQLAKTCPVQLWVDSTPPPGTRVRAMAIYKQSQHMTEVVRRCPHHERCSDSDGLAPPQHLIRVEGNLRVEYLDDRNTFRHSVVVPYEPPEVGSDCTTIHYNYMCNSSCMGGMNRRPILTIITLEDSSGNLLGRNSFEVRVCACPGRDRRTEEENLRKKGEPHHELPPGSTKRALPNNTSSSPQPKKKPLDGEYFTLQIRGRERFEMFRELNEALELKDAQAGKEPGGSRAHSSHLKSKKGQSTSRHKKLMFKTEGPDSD
# Procedure, shortened: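 Read-out: reporter mRNA by RT-PCR plus capillary electrophoresis with fluorescence detection. Human HepG2 liver cells carried transfected multi-reporter cis-element constructs, dosed 24 h. Gain or loss of signal fitted bidirectionally against DMSO control.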
# [7] = molecular target: human Peroxisome Proliferator-activated Receptor alpha (PPARa), PPARA (gene 5465) (UniProt Q07869); test: ATG_PPARa_TRANS: Attagene TRANS-FACTORIAL HepG2 Assay for human Peroxisome Proliferator-activated Receptor alpha (PPARa) (AID 2283001; active = hit-call score of the fitted dose curve at least 0.9, where 1 is the maximum;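 as to AC50: potency for gain of reporter signal over DMSO so agonist or activator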)
# Sequence of human Peroxisome Proliferator-activated Receptor alpha (PPARa), PPARA (gene 5465) (Q07869 whole entry, looked up): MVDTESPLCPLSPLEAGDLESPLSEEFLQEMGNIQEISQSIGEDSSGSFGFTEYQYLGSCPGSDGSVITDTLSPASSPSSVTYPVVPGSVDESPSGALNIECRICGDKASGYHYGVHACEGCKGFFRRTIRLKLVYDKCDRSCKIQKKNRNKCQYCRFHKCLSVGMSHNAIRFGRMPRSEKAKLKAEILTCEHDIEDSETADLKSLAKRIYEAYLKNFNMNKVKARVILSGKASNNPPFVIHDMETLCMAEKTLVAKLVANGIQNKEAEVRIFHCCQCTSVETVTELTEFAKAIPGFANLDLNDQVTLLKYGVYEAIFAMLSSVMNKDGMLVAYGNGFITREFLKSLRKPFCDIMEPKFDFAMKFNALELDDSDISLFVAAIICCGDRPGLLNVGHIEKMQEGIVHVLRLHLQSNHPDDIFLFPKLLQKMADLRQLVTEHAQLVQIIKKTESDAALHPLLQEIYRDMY
# Procedure, shortened: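 Cells (HepG2) are transfected with multiple reporter transcription units, exposed to chemical for 24 h, then total RNA is reverse-transcribed and amplified. Labelled products are quantified by capillary electrophoresis; induction is referenced to DMSO.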
# [8] = molecular target: Peroxisome proliferator-activated receptor gamma (Homo sapiens) (UniProt P37231); test: ATG_PPARg_TRANS: Attagene TRANS-FACTORIAL HepG2 Assay for human Peroxisome Proliferator-activated Receptor-gamma (PPARg) (AID 2283007; active = hit-call score of the fitted dose curve at least 0.9, where 1 is the maximum)
# Sequence of Peroxisome proliferator-activated receptor gamma (Homo sapiens) (P37231 whole entry, looked up, the tested form may be a part): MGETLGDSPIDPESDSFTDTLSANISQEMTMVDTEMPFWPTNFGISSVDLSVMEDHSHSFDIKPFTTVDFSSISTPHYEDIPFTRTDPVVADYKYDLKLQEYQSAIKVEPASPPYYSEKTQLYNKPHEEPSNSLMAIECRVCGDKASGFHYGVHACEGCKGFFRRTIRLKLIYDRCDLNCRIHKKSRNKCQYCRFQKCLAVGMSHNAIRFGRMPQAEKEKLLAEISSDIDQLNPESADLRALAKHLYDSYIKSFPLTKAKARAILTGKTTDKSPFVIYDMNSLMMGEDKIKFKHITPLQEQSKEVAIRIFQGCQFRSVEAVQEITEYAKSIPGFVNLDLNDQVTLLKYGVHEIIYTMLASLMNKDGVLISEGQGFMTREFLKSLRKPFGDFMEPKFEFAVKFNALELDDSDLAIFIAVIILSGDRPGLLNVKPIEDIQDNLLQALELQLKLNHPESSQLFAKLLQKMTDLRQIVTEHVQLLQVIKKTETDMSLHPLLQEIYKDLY
# Procedure, shortened: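 A TRANS-format multiplexed reporter assay measures activity of an exogenous chimeric NR-Gal4 protein in HepG2 cells. After 24 h of chemical exposure, reporter transcripts are amplified, fluorescently labelled and sized by capillary electrophoresis, with gain of signal scored against DMSO.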
# [9] = molecular target: Nuclear receptor subfamily 1 group I member 2 (Homo sapiens) (UniProt O75469); test: ATG_PXR_TRANS: Attagene TRANS-FACTORIAL HepG2 Assay for human Pregnane X Receptor (PXR) (AID 2283008; active = hit-call score of the fitted dose curve at least 0.9, where 1 is the maximum)
# Sequence of Nuclear receptor subfamily 1 group I member 2 (Homo sapiens) (O75469 whole entry, looked up, the tested form may be a part): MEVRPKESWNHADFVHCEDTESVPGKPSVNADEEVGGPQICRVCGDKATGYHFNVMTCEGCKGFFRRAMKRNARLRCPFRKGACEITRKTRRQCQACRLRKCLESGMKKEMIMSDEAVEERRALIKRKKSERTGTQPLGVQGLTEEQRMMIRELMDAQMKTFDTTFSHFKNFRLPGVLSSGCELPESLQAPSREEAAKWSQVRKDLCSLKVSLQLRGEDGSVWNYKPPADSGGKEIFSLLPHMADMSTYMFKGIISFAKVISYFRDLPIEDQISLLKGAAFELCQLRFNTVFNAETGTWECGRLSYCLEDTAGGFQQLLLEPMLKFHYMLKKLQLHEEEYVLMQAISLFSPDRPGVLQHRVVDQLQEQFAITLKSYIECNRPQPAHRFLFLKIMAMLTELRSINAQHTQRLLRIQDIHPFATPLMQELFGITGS
# Procedure, shortened: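 Trans-factorial format: exogenous NR-Gal4 fusion activity, not endogenous factor, in transfected human HepG2 liver cells. After 24 h dosing, RNA isolated, reverse-transcribed, amplified and resolved by capillary electrophoresis; induction scored versus DMSO.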
# [10] = molecular target: Retinoic acid receptor alpha (Homo sapiens) (UniProt P10276); test: ATG_RARa_TRANS: Attagene TRANS-FACTORIAL HepG2 Assay for human Retinoic Acid Receptor alpha (RARa) (AID 2283005; active = hit-call score of the fitted dose curve at least 0.9, where 1 is the maximum)
# Sequence of Retinoic acid receptor alpha (Homo sapiens) (P10276 whole entry, looked up, the tested form may be a part): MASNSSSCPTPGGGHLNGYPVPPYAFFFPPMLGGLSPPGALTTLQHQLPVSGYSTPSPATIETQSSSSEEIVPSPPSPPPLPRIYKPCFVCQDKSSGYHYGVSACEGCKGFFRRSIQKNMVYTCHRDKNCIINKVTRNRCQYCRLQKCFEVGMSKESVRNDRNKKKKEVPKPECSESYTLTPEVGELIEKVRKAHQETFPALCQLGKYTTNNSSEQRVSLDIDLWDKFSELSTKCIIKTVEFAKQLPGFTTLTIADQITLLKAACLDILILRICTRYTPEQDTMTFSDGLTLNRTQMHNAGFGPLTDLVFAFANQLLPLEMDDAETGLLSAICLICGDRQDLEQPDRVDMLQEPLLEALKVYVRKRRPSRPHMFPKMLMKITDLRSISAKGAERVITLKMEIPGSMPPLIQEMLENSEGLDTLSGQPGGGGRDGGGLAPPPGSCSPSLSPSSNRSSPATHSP
# Procedure, shortened: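 HepG2 cells transiently transfected with multiple reporter units expressing chimeric RARα-GAL4 fusion, with GAL4-UAS-driven reporters. After 24 h compound exposure, reporter mRNA induction quantified by RT-PCR and capillary electrophoresis with fluorescent labeling; gain-of-signal fitted relative to DMSO control.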
# [11] = BSK_3C_TissueFactor: BioMAP Diversity Plus: 3C Assay for Tissue Factor Biomarker Activity (AID 2282997); details: BioMAP 3C HUVEC, tissue factor biomarker readout; actives raise or lower the signal
# Procedure, shortened: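 Tissue Factor measured by ELISA, 24 h after treatment of primary HUVEC in the BioMAP 3C setting.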
# [12] = BSK_3C_uPAR: BioMAP Diversity Plus: 3C Assay for Urokinase-type plasminogen activator receptor (uPAR) Biomarker Activity (AID 2282998); details: BioMAP 3C HUVEC, uPAR biomarker ELISA; actives raise or lower the signal
# Procedure, shortened: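 Readout: ELISA for surface uPAR. System: human umbilical vein endothelial primary cells, 24 h after chemical exposure. Analysis: bidirectional fit, DMSO baseline.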
# [13] = BSK_4H_Eotaxin3: BioMAP Diversity Plus: 4H Assay for Eotaxin 3 Biomarker Activity (AID 2283000); details: primary human endothelial cells (HUVEC); actives raise or lower the signal;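 also: CCL26 protein level quantified by ELISA in parallel with SRB cytotoxicity check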
# Procedure, shortened: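 Eotaxin-3 (CCL26) levels were measured by ELISA in HUVEC primary cultures 24 h post-dosing. Gain or loss of signal was fitted in both directions, with DMSO serving as baseline and negative control.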
# [14] = read-out: Intercellular Adhesion Molecule 1 (ICAM1), ICAM1 (gene 3383); test: BSK_3C_ICAM1: BioMAP Diversity Plus: 3C Assay for Intercellular Adhesion Molecule 1 (ICAM1) Biomarker Activity (AID 2283003); details: primary human endothelial cells (HUVEC); actives raise or lower the signal
# Procedure, shortened: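 Chemicals are dosed onto primary human umbilical vein endothelium (3C system). After 24 h, ICAM-1 is measured by ELISA, and responses are fitted bidirectionally relative to DMSO.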
# [15] = BSK_3C_Proliferation: Cell Proliferation Assessment in the BioMAP Diversity Plus: 3C Assay (AID 2283006); details: primary human endothelial cells (HUVEC)
# Procedure, shortened: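 Cells (human umbilical vein endothelial, sub-confluent) receive test chemical; after 48 h they are fixed in 10% trichloroacetic acid, stained with 0.1% SRB and read at 560 nm. Activity is referenced to DMSO, fitting increases and decreases.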
# [16] = BSK_3C_VCAM1: BioMAP Diversity Plus: 3C Assay for Vascular cell adhesion molecule 1 (VCAM1) Biomarker Activity (AID 2282999); details: BioMAP 3C HUVEC, VCAM1 ELISA, cytokine-stimulated; actives raise or lower the signal
# Procedure, shortened: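 Vascular primary endothelium (human umbilical vein) was exposed to chemicals and assayed 24 h later. VCAM-1 levels came from ELISA, with DMSO serving as baseline for bidirectional fitting.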
# [17] = molecular target: human Peroxisome Proliferator-activated Receptor delta (PPARd), PPARD (gene 5467) (UniProt Q03181); test: ATG_PPARd_TRANS: Attagene TRANS-FACTORIAL HepG2 Assay for human Peroxisome Proliferator-activated Receptor delta (PPARd) (AID 2283002; active = hit-call score of the fitted dose curve at least 0.9, where 1 is the maximum)
# Sequence of human Peroxisome Proliferator-activated Receptor delta (PPARd), PPARD (gene 5467) (Q03181 whole entry, looked up, the tested form may be a part): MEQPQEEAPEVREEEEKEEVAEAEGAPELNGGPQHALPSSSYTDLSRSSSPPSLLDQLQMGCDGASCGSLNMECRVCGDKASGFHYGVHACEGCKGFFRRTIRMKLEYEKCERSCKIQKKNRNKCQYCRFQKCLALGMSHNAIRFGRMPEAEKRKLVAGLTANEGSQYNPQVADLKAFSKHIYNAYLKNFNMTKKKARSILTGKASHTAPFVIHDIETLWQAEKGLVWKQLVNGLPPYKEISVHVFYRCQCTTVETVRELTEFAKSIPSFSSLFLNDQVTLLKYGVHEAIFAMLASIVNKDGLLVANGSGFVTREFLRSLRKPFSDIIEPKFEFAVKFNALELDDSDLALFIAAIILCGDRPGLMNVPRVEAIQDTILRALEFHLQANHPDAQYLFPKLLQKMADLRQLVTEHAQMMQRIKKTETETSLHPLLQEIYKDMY
# Procedure, shortened: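 HepG2 cells transiently transfected with multiplexed GAL4-UAS reporter units and exogenous chimeric NR-Gal4 proteins; 24 h compound exposure. Reporter mRNA measured by RT-PCR, 6-FAM labelling, HpaI digestion and capillary electrophoresis; gain of signal versus DMSO.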
# [18] = ATG_NFI_CIS: Attagene CIS-FACTORIAL HepG2 Assay for human Nuclear Factor I (NFI) (AID 2282989); details: HepG2 cis-regulatory reporter, NFI response element transcription; actives raise or lower the signal
# Procedure, shortened: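 Reporter transcription driven by endogenous transcription factors in HepG2 cells; 24 h treatment. Quantitation by labelled RT-PCR fragments on capillary electrophoresis, gain- or loss-of-signal relative to DMSO.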
# [19] = molecular target: human Retinoic Acid Receptor beta (RARb), RARB (gene 5915) (UniProt P10826); test: ATG_RARb_TRANS: Attagene TRANS-FACTORIAL HepG2 Assay for human Retinoic Acid Receptor beta (AID 2283004; active = hit-call score of the fitted dose curve at least 0.9, where 1 is the maximum)
# Sequence of human Retinoic Acid Receptor beta (RARb), RARB (gene 5915) (P10826 whole entry, looked up, the tested form may be a part): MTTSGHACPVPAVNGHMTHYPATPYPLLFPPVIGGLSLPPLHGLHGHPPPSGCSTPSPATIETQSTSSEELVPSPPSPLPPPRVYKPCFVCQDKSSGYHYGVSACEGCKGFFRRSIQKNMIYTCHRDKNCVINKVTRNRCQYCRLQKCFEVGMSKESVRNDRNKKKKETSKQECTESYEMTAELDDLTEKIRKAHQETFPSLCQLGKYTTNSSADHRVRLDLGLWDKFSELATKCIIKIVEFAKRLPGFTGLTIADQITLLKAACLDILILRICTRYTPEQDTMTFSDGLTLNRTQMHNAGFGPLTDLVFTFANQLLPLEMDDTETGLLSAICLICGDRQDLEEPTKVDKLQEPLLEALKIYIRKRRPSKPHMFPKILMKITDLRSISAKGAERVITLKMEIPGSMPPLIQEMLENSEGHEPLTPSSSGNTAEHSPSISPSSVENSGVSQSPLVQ
# Procedure, shortened: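 HepG2 cells were transiently transfected with GAL4-UAS reporter units that report activity of exogenous chimeric NR-Gal4 proteins, then exposed to compound for 24 h. Reporter mRNA was quantified by RT-PCR with capillary electrophoresis fluorescence, as gain of signal over DMSO.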
compound,measurement,setting,value
CCC(C)CO (centres undefined),outcome,[1],inactive
same,outcome,[2],inactive
same,outcome,[3],inactive
same,outcome,[4],inactive
same,outcome,[5],inactive
same,outcome,[6],inactive
same,outcome,[7],inactive
same,outcome,[8],inactive
same,outcome,[9],inactive
CC(=O)CCC(C)C,outcome,[1],inactive
same,outcome,[2],inactive
same,outcome,[3],inactive
same,outcome,[4],inactive
same,outcome,[5],inactive
same,outcome,[6],inactive
same,outcome,[10],inactive
same,outcome,[9],inactive
OCC(O)CC(F)(F)C(F)(F)C(F)(F)C(F)(F)F (centres undefined),outcome,[1],inactive
same,outcome,[2],inactive
same,outcome,[3],inactive
same,outcome,[4],inactive
same,outcome,[5],inactive
same,outcome,[6],inactive
same,outcome,[11],inactive
same,outcome,[12],inactive
same,outcome,[13],inactive
same,outcome,[7],inactive
same,outcome,[14],inactive
same,outcome,[15],inactive
same,outcome,[9],inactive
O=C(Cl)C(F)(F)C(F)(F)C(F)(F)C(F)(F)C(F)(F)C(F)(F)C(F)(F)F,outcome,[1],inactive
same,outcome,[2],inactive
same,outcome,[3],inactive
same,AC50,[4],49 µM (active)
same,outcome,[5],inactive
same,outcome,[6],inactive
same,outcome,[11],inactive
same,outcome,[12],inactive
same,outcome,[16],inactive
same,outcome,[13],inactive
same,AC50,[7],10.8 µM (active)
same,outcome,[17],inactive
same,outcome,[14],inactive
same,outcome,[15],inactive
same,AC50,[8],55.1 µM (active)
same,outcome,[9],inactive
O=S(=O)(O)c1ccc(Cl)cc1,outcome,[1],inactive
same,outcome,[18],inactive
same,outcome,[2],inactive
same,outcome,[4],inactive
same,outcome,[5],inactive
same,outcome,[6],inactive
same,outcome,[17],inactive
same,outcome,[8],inactive
CC(C)(C)c1cc(CCC(=O)OCC(COC(=O)CCc2cc(C(C)(C)C)c(O)c(C(C)(C)C)c2)(COC(=O)CCc2cc(C(C)(C)C)c(O)c(C(C)(C)C)c2)COC(=O)CCc2cc(C(C)(C)C)c(O)c(C(C)(C)C)c2)cc(C(C)(C)C)c1O,outcome,[1],inactive
same,outcome,[2],inactive
same,outcome,[3],inactive
same,outcome,[4],inactive
same,outcome,[5],inactive
same,outcome,[17],inactive
O=c1cccc[nH]1,outcome,[1],inactive
same,outcome,[2],inactive
same,outcome,[3],inactive
same,outcome,[4],inactive
same,outcome,[5],inactive
same,outcome,[6],inactive
same,outcome,[19],inactive
same,outcome,[10],inactive
same,outcome,[8],inactive
CC(C)=CCCC(C)O (centres undefined),outcome,[1],inactive
same,outcome,[18],inactive
same,outcome,[2],inactive
same,outcome,[3],inactive
same,outcome,[4],inactive
same,outcome,[5],inactive
same,outcome,[6],inactive
same,outcome,[8],inactive
CCN(CC)c1ccc(C=O)cc1,outcome,[1],inactive
same,outcome,[2],inactive
same,outcome,[3],inactive
same,outcome,[4],inactive
same,outcome,[5],inactive
same,outcome,[6],inactive
same,outcome,[11],inactive
same,outcome,[12],inactive
same,outcome,[13],inactive
same,outcome,[17],inactive
same,outcome,[14],inactive
same,outcome,[15],inactive
same,outcome,[8],inactive
same,AC50,[9],27.7 µM (active)
CO[Si](C)(CCC(F)(F)C(F)(F)C(F)(F)C(F)(F)C(F)(F)C(F)(F)F)OC,outcome,[1],inactive
same,outcome,[2],inactive
same,outcome,[3],inactive
same,outcome,[4],inactive
same,outcome,[5],inactive
same,outcome,[6],inactive
same,outcome,[11],inactive
same,outcome,[12],inactive
same,outcome,[13],inactive
same,outcome,[7],inactive
same,outcome,[17],inactive
same,outcome,[14],inactive
same,outcome,[15],inactive
same,outcome,[8],inactive
same,outcome,[9],inactive
Cc1cccc(C)n1,outcome,[1],inactive
same,outcome,[2],inactive
same,outcome,[3],inactive
same,outcome,[4],inactive
same,outcome,[5],inactive
same,outcome,[6],inactive
same,outcome,[19],inactive
same,outcome,[9],inactive

# Reference: PubChem BioAssay (EPA / NIEHS)
